Inconclusive results are not listed. Active and inactive are the calls of the source. Calls come from the whole dose curve; as a rule, active = well fitted cell-killing curve with a large enough effect in the repeat runs; inconclusive = weak or mixed curves, or effect the other way; inactive = no such curve, though single readings can be large or run the other way.
Assay: qHTS assay to identify small molecule agonists of the RXR signaling pathway - cell viability counter screen (AID 1159529); note: nearly all actives have a fitted effect of over 50% in size
Conditions: RXR-alpha-bla HEK293T viability, CellTiter-Glo, 16 h; series mostly up to 76.8 µM; activity change, negative = cytotoxicity: at the top concentration
From the text: National Center for Advancing Translational Sciences [NCATS]
NIH Chemical Genomics Center [NCGC]
U.S. Environmental Protection Agency [EPA]
National Institutes of Environmental Health Sciences [NIEHS]
National Toxicology Program [NTP]
U.S. Food and Drug Administration [FDA]
The Retinoid X receptor (RXR), a nuclear hormone receptor expressed in liver, spleen, placenta, epidermis, central nervous system. These receptors are able to form homo and heterodimers with other nuclear receptors and due to this heterodimerizing ability, RXR functions as master regulators producing diverse physiological effects. Three subtypes of RXR exist; alpha, beta and gamma. Retinoid X receptor alpha (RXR-alpha) has potential roles in metabolic signaling pathways, skin alopecia, dermal cysts, cardiac development, insulin sensitization etc. Therefore screening environmental chemicals on RXR-alpha signaling can be used for the studies focused on such therapeutic applications. For quantification of RXR-alpha ligands signaling, GeneBLAzer RXR alpha-UAS-bla HEK 293T (Life Technologies, Carlsbad, CA) cells containing a beta-lactamase reporter-gene under control of Retinoid X receptor-alpha response element were used to screen Tox21 10K library. The cytotoxicity of the Tox21 compound library against the RXR-alpha HEK 293T cell line was tested in parallel by measuring cell viability using CellTiter-Glo assay (Promega Corporation, Madison, WI) in the same wells.
Tox21 Assay Protocol Summary:
RXR-alpha HEK 293T cells were dispensed at 2,000 cells/6 uL of assay medium containing 2% charcoal-stripped FBS using a Multidrop Combi (ThermoFisher Scientific, Waltham, MA) dispenser. The assay was performed in black wall/clear-bottom 1536-well plates (Greiner Bio-One North America Inc. Monroe, NC). Tetraoctyl ammonium bromide was used as a positive control in the cytotoxicity screen. After the assay plates were incubated at 37 C and 5% CO2 for 5 hr, 23 nL of compounds dissolved in DMSO, positive control or DMSO only were transferred to the assay plate by a Pintool station (Kalypsys, San Diego, CA). The assay plates were incubated at 37 C and 5% CO2 for 16 hr. One uL of LiveBLAzer B/G FRET substrate (Life Technologies) was added using a Flying Reagent Dispenser (FRD) (Aurora Discovery, San Diego, CA) and the plates were incubated at room temperature for 2 hr. Fluorescence intensity (405 nm excitation, 460/530 nm emission) was measured using an Envision plate reader (PerkinElmer, Shelton, CT). For cytotoxicity, 4 uL/well of CellTiter-Glo reagent was added into the assay plates using an FRD. After 30 min incubation at room temperature, the luminescence intensity was measured using a ViewLux plate reader (PerkinElmer).
% is set by controls: 0 for no effect and ±100 for the full control effect.

Row | Structure (SMILES) | activity change, negative = cytotoxicity
1 | COc1ccc(C(=O)NCc2ccc(OCCN(C)C)cc2)cc1OC | 2.72% [at 35.3 µM] (inactive)
2 | O=C(O)CO | 11.7% (inactive)
3 | CCN(CC)c1cccc(O)c1 | 16.4% (inactive)
4 | COc1cc(NS(=O)(=O)c2ccc(N)cc2)nc(C)n1 | 3.35% [at 35.3 µM] (inactive)
5 | O=C(C(=O)c1ccco1)c1ccco1 | 1.19% (inactive)
6 | Cc1cc(CCCOc2c(C)cc(-c3noc(C(F)(F)F)n3)cc2C)on1 | 0.164% [at 35.3 µM] (inactive)
7 | FC(F)(F)C(F)(F)C(F)(F)C(F)(F)CCI | -8.55% [at 35.3 µM] (inactive)
8 | CC(=O)OCCC(C)CC(C)(C)C (stereo not given) | 3.7% (inactive)
9 | CC(=O)OCC(C)C | -1.92% (inactive)
10 | C[C@H](CS)C(=O)N1CCC[C@H]1C(=O)O | -1.66% [at 35.3 µM] (inactive)
11 | Nc1nc(-c2ccc([N+](=O)[O-])cc2)cs1 | 6.48% (inactive)
12 | Cc1cc(CCC(=O)OCCOCCOCCOC(=O)CCc2cc(C)c(O)c(C(C)(C)C)c2)cc(C(C)(C)C)c1O | 1.26% (inactive)
13 | OCC(CO)n1cnc(-c2ccc(F)cc2)c1-c1ccnc(Oc2ccccc2)n1 | 18.8% (inactive)
14 | O=C(O)CCS | 10.6% (inactive)
15 | CC(=O)OCC1=C(C(=O)O)N2C(=O)[C@@H](NC(=O)CSc3ccncc3)[C@H]2SC1 | -1.03% [at 35.3 µM] (inactive)
16 | Cc1c[nH]c2ccccc12 | 5.06% [at 35.3 µM] (inactive)
17 | CCOC(=O)C(C)O (stereo not given) | 1.14% (inactive)
18 | COc1cc(S(=O)(=O)Nc2ccccc2)c(OC)cc1N | 1.31% (inactive)
19 | NC(=O)CCCCC(N)=O | -1.85% (inactive)
20 | CC(C)(C)NCC(O)COc1cccc2c1C[C@H](O)[C@H](O)C2 (stereo not given in full) | 8.72% [at 35.3 µM] (inactive)

Row | Structure (SMILES) | activity change, negative = cytotoxicity
21 | C=CC(=O)NC(C)C | 0.597% (inactive)
22 | CS(=O)(=O)c1ccc([C@@H](C[C@H]2CCC(=O)C2)C(=O)Nc2cnccn2)cc1Cl | 2.24% (inactive)
23 | COc1ccc(C)cc1 | 3.81% (inactive)
24 | O=CNNC=O | 8.84% (inactive)
25 | CCCCCCCCCCCCCCN(C)C | 0.892% [at 15.8 µM] (inactive)
26 | CSSc1ccoc1C | -1.05% (inactive)
27 | Cc1oc(=O)oc1COC(=O)[C@@H]1N2C(=O)[C@@H](NC(=O)[C@H](N)c3ccccc3)[C@H]2SC1(C)C | 5.29% [at 35.3 µM] (inactive)
28 | CCCCCCCC/C=C/C(=O)O | -8.86% [at 35.3 µM] (inactive)
29 | O=C1[C@@H]2[C@H]3CC[C@H](C3)[C@@H]2C(=O)N1CCCCN1CCN(c2ncccn2)CC1 | -2.97% [at 35.3 µM] (inactive)
30 | CC(=O)N[C@@H](Cc1ccc(O)cc1)C(=O)O | -1.31% [at 35.3 µM] (inactive)
31 | CCCCCCCCCCCCCOC(=O)CCSCCC(=O)OCCCCCCCCCCCCC | 10.7% [at 15.8 µM] (inactive)
32 | C=CCOC(=O)COCCC(C)C | 0.456% (inactive)
33 | CC(C)(C)C(O)/C=C/c1ccc2c(c1)OCO2 (stereo not given) | 1.66% [at 35.3 µM] (inactive)
34 | O=NN(CCCl)C(=O)NCCCl | -10.4% [at 35.3 µM] (inactive)
35 | CCC(Cl)CC(Cl)C(Cl)C(Cl)C(Cl)C(C)Cl (stereo not given) | -9.76% [at 15.8 µM] (inactive)
36 | O=C1OC[C@H](Cc2cccc(O)c2)[C@H]1Cc1cccc(O)c1 | -0.444% [at 35.3 µM] (inactive)
37 | c1ccc(CNc2ncnc3c2ncn3C2CCCCO2)cc1 (stereo not given) | 15.1% (inactive)
38 | Cc1cccc(C)c1NC(=O)c1cc(S(N)(=O)=O)c(Cl)cc1O | 0.373% [at 35.3 µM] (inactive)
39 | CC(C)(C)CCCCCCOC(=O)c1ccccc1C(=O)OCCCCCCC(C)(C)C | -1.85% (inactive)
40 | CCNc1nc(N)nc(Cl)n1 | -5.44% (inactive)

Source: PubChem BioAssay (Tox21)
